The structures appear in SMILES notation. Inconclusive results are not listed. The source made the active and inactive calls. The call rests on the fitted dose curve; in most records, active means well fitted curve in the direction sought with a large enough effect; inconclusive means small, poorly fitted or top-dose-only effect, or another doubt; inactive means no such curve, though single readings can be large; an effect the other way counts as inactive or inconclusive.

Test [1] is described as follows: qHTS of pediatric cancer cell lines to identify multiple opportunities for drug repurposing: Primary screen for BT-37 cells (AID 1347094). Further: potency means the concentration at half of the fitted maximal effect. Put shortly:
(§1)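 Viability was measured as metabolically active cells after 48 hours of treatment, read by CellTiter-Glo luminescence. Compounds were tested at multiple final concentrations, giving concentration-response curves.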

A short description of test [2]: qHTS of pediatric cancer cell lines to identify multiple opportunities for drug repurposing: Primary screen for NB-EBc1 cells (AID 1347095). Further: potency means the concentration at half of the fitted maximal effect. The gist of the method: as §1
Test [3] can be described thus: qHTS of pediatric cancer cell lines to identify multiple opportunities for drug repurposing: Primary screen for SK-N-SH cells (AID 1347098). Further: nearly all actives have a fitted effect of over 65% in size. Further: potency means the concentration at half of the fitted maximal effect. The gist of the method: (§2)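 Cells (500-1,000/well) rested 5 h, then received compounds for 48 h; metabolically active cells were measured by CellTiter-Glo luminescence. Final concentrations spanned up to 46 µM (MIPE, 11-point) or 0.59 nM-46 µM (NPC, 8-point) in primary screens, 11-point in follow-ups.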

Test [4] can be described thus: qHTS of pediatric cancer cell lines to identify multiple opportunities for drug repurposing: Primary screen for NB1643 cells (AID 1347099). Further: nearly all actives have a fitted effect of over 50% in size. The gist of the method: as §1
Test [5] is described as follows: qHTS of pediatric cancer cell lines to identify multiple opportunities for drug repurposing: Primary screen for LAN-5 cells (AID 1347100). Further: potency means the concentration at half of the fitted maximal effect. The gist of the method: as §2
Test [6] can be described thus: qHTS of pediatric cancer cell lines to identify multiple opportunities for drug repurposing: Primary screen for BT-12 cells (AID 1347101). Further: nearly all actives have a fitted effect of over 25% in size. Further: potency means the concentration at half of the fitted maximal effect. Put shortly: as §2
A short description of test [7]: qHTS of pediatric cancer cell lines to identify multiple opportunities for drug repurposing: Primary screen for Rh18 cells (AID 1347102). Further: nearly all actives have a fitted effect of over 65% in size. Further: potency means the concentration at half of the fitted maximal effect. The gist of the method:
as §2

The nature of test [8]: qHTS of pediatric cancer cell lines to identify multiple opportunities for drug repurposing: Primary screen for Saos-2 cells (AID 1347097). Further: nearly all actives have a fitted effect of over 40% in size. Further: potency means the concentration at half of the fitted maximal effect. The gist of the method:
as §1

A short description of test [9]: qHTS of pediatric cancer cell lines to identify multiple opportunities for drug repurposing: Primary screen for U-2 OS cells (AID 1347096). Further: nearly all actives have a fitted effect of over 50% in size. Put shortly:
as §2

`COc1ccc(OC(=O)N(CC(=O)O)Cc2ccc(OCCc3nc(-c4ccccc4)oc3C)cc2)cc1`: the Potency entry in test [1], in test [2], in test [3], in [4], in test [5] and in test [6] was “inactive” throughout. In addition, the Potency result in test [7] is “inactive”.

For the compound `C[C@@H](O[C@H]1OCCN(Cc2n[nH]c(=O)[nH]2)[C@H]1c1ccc(F)cc1)c1cc(C(F)(F)F)cc(C(F)(F)F)c1`, the Potency in test [1] was 21.9 µM (active); in test [2], 18.8 µM (active); in test [8], 11.9 µM (active); in [3] it was 34.4 µM (active); in test [6], 15.5 µM (active); in [7], 23.7 µM (active).

For `CN1CCCN=C1/C=C/c1cccs1`, the Potency entry in test [1], in test [2], in test [9], in test [8], in test [3] and in test [4] was “inactive” in each case. The Potency result in test [5], in test [6] and in test [7] was “inactive” each time.

On to `CCCCN(CCN(CCCC)C(=O)N1CCOCC1)C(=O)N1CCOCC1`, for which the Potency result in [1], in test [2], in test [9], in test [5] and in test [7] was “inactive” in each case. Besides, in test [8], the Potency is 23.7 µM (active).

For `CCOc1ccc(NS(=O)(=O)c2ccc(N)cc2)nn1`, the Potency entry in test [1], in [9], in test [8], in [3], in test [4] and in test [5] was “inactive” each time. The Potency result in test [6] and in [7] was “inactive” in each case.

For the compound `CC[N+](CC)(CC)CCOC(=O)C(C1CCCC1)C1CCCC1`, the Potency entry in [1], in test [2], in [8], in test [3] and in [4] was “inactive” throughout.

Take `CN1C(=O)CC(C)(c2ccccc2)C1=O` (configuration not stated): the Potency entry in test [1], in [2], in test [9], in test [3], in test [4] and in test [5] was “inactive” in each case. Besides, the Potency result in test [6] and in test [7] was “inactive” throughout.

Turning to `OC(CCCN1CCCCC1)(c1ccccc1)c1ccccc1`, the Potency result in test [1], in [2], in test [8], in [3], in [4] and in test [5] was “inactive” each time. For the same compound, the Potency entry in [7] was “inactive”.

In the case of `CCCCC(CC)COC(=O)c1ccccc1C(=O)O` (configuration not stated), the Potency result in [1], in [9], in test [8], in [3], in test [4] and in test [5] was “inactive” throughout. Further, the Potency entry in [6] and in test [7] was “inactive” throughout.

Turning to `CCC[C@H](N[C@@H](C)C(=O)N1[C@H](C(=O)O)C[C@@H]2CCCC[C@@H]21)C(=O)OCC`, the Potency entry in test [1], in test [2], in [9], in [8], in test [4] and in test [5] was “inactive” throughout. Moreover, the Potency entry in test [7] is “inactive”.

Turning to `COC(=O)C1=C(C)NC(C)=C(C(=O)OCCc2ccc(N3CCN(C(c4ccccc4)c4ccccc4)CC3)cc2)C1c1cccc([N+](=O)[O-])c1` (configuration not stated), the Potency entry in test [1], in test [2], in test [9], in test [8], in test [3] and in test [4] was “inactive” throughout. For the same compound, the Potency result in test [5] and in test [7] was “inactive” in each case.

On to `O=C(COCCOCCOCC(=O)Nc1c(I)cc(I)c(C(=O)O)c1I)Nc1c(I)cc(I)c(C(=O)O)c1I`, for which the Potency entry in test [1], in test [9], in [8], in test [3], in test [4] and in test [5] was “inactive” in each case. The Potency result in test [6] and in test [7] was “inactive” each time.

Take `O=C(OCCN1CCOCC1)c1cccnc1Nc1cccc(C(F)(F)F)c1`: the Potency result in [1], in test [2], in test [9], in test [8], in test [3] and in test [4] was “inactive” each time. In addition, the Potency result in test [5], in test [6] and in [7] was “inactive” each time.

`CC(=O)/C=C/C=C1/C2CCC(C2)C1(C)C` (configuration not stated): the Potency result in [1], in test [2], in [9], in [8], in test [3] and in test [4] was “inactive” each time. The Potency result in test [5] and in [6] was “inactive” each time.

`CC(C)C(C)(C)C(C)(C)C(C)(C)S`: the Potency entry in [1], in test [2], in test [9], in [3], in test [4] and in test [5] was “inactive” each time. Besides, the Potency entry in [6] and in test [7] was “inactive” in each case.

For `COc1c(C)c2c(c(O)c1C/C=C(\C)CCC(=O)OCCN1CCOCC1)C(=O)OC2`, the Potency in test [1] is 0.347 µM (active); in test [2], 0.188 µM (active); in [5], 0.841 µM (active).

Regarding `Cc1ccc(CCn2c3c(c4cc(Cl)ccc42)CN(C)CC3)cn1`, the Potency result in [1], in [2], in test [9], in test [8], in test [4] and in test [5] was “inactive” each time. Besides, the Potency entry in [7] is “inactive”.

With `CC(=O)[C@@]1(O)CC[C@H]2[C@@H]3C[C@H](C)C4=CC(=O)CC[C@]4(C)[C@H]3CC[C@@]21C`, the Potency entry in [1], in test [2], in [9], in test [8], in [3] and in test [4] was “inactive” in each case. Moreover, in test [7], the Potency entry is “inactive”.

On to `CC(=O)OC/C=C(C)/C=C/C=C(C)/C=C/C1=C(C)CCCC1(C)C`, for which the Potency result in test [1], in test [2], in test [9], in test [3], in [4] and in [5] was “inactive” throughout. In addition, in [7], the Potency entry is “inactive”.

Regarding `c1ccc2occc2c1`, the Potency entry in test [1], in [2], in [9], in test [4], in test [5] and in test [6] was “inactive” throughout. The Potency entry in test [7] was “inactive”.

Regarding `CC(NCCC(c1ccccc1)c1ccccc1)c1ccccc1` (configuration not stated), the Potency in test [8] is 26.6 µM (active); in test [3] it was 27.3 µM (active); in test [5], 23.7 µM (active); in test [6], 27.6 µM (active).

Turning to `CCCCCOc1ccccc1/C(=C\SC)n1ccnc1`, the Potency entry in test [9], in test [3] and in test [5] was “inactive” throughout.

For `O=C(OCC(O)CO)c1ccccc1Nc1ccnc2c(C(F)(F)F)cccc12` (configuration not stated), the Potency result in [1], in [4], in [5] and in test [7] was “inactive” in each case.

As for `O=C(NO)c1ccccc1`, the Potency result in test [9], in test [5] and in test [6] was “inactive” throughout.

The values above are taken from PubChem BioAssay (NCATS).
